Here are results for nine molecules from PubChem BioAssay.

The structures appear in SMILES notation. Records with an inconclusive call do not appear. Activity calls are given as the source filed them.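 Rule for the calls, unless noted: active = viability at or below 27.92% in each of two runs, the all-compound median minus 4 SD; inconclusive = no clear call, values can overlap the other calls; inactive = the rest.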

Experiment [1] in a line: Her2 expression decrease, cell viability multiplex – SKBR3 breast tumor cells, AlphaScreen, ATP viability, primary screen (AID 461;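 active = Her2 level under about 52% in both replicate screens, with viability over 70% of control, limit read from the data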;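 for Her2 level: lower value means less Her2 protein in the cells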;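 for viability: percent of carrier control wells set as 100% viability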). To be noted: SKBR3 Her2 protein level, 18-24 h, measured here: SKBR3 viability, ATP luminescence, at 10 µM.
For experiment [2], the target named is Receptor tyrosine-protein kinase erbB-2 (Homo sapiens) (UniProt P04626). Described as above. To be noted: 18-24 h, at 10 µM, stronger effect = lower value.
Experiment [3] in a line: reduced viability of SK-BR-3 breast cancer cells – cell-based, 24 h, human, pilot screen (AID 572;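 active = viability at or below 10% of carrier control in both of two separate runs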;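 note: compound exposure lasted between 18 and 24 h rather than exactly 24 h; 100% = carrier-treated control wells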). To be noted: SK-BR-3 viability, CellTiter-Glo luminescence, at 10 µM, stronger effect = lower value.
Experiment [4] can be described thus: HUVEC growth inhibition – cell-based, human, primary screen (AID 575;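 active = viability at or below 30% in both replicate assays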;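 note: 100% = median of untreated cell wells with 0.1% DMSO on each plate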). Particulars: HUVEC proliferation, CellTiter-Glo luminescence, 72 h; at 10 µM; stronger effect = lower value.
The nature of experiment [5]: H69AR cell proliferation blockers – human, duplicate replicates, primary screen (AID 580;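 active = viability at or under a set limit in both replicates, limit being median viability minus 3 SD, cut at about 48% in these data, passing the limit was not always enough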;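 note: 100% = mean luminescence of untreated wells and 0% = no signal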). To be noted: H69AR lung tumor cells viability, ATP luminescence, 72 h; at 10 µM; stronger effect = lower value.
Experiment [6] in a line: MRP1 drug-resistance reversers in H69AR cells – cell-based, doxorubicin co-treatment, pilot screen (AID 601;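 active = viability loss from added drug above about 55%, and viability with drug at most 40%, in both replicates, limit read from the data, passing the limit was not always enough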). To be noted: CellTiter-Glo, 72 h, at 10 µM; for differential viability (reversal): stronger effect = higher value.
Experiment [7] can be described thus: yeast transport mutant growth inhibition pilot in 384-well plates, post-Golgi transport modulator project (AID 636; in the data active = inhibition above about 31%). Particulars: absorbance 615 nm, about 18 h, stronger effect = higher value.
Experiment [8] in a line: growth suppression of yeast trafficking mutant, preliminary HTS, modulators of trafficking downstream of Golgi apparatus project, 1536-format plate, OD 615 nm (AID 637; in the data active = inhibition above about 30%). To be noted: yeast transport mutant growth, absorbance 615 nm, 18 h; stronger effect = higher value.
Experiment [9] can be described thus: S. cerevisiae growth inhibition in permissive medium (OD615), pilot counter-assay for S. cerevisiae lifespan shortening project, permissive growth control (AID 705;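 active = growth inhibition above 25% in both replicates, a cutoff set 3 SD above the mean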). To be noted: OD615, 24 h, at 10 µM, stronger effect = higher value.
Experiment [10] can be described thus: S. cerevisiae growth inhibition in restrictive medium, OD615, pilot screen, restrictive growth control, yeast lifespan reduction project (AID 706;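 active = growth inhibition above a set limit, 3 SD over mean compound inhibition, in both replicates, cut at about 43% in these data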;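 note: modified DeaD lifespan yeast strain shifted to restrictive glucose medium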). Particulars: OD615, 48 h, at 10 µM, stronger effect = higher value.
Experiment [11] is described as follows: doxorubicin toxicity protection in MRP-1 cells – H69AR cells, CellTiter-Glo, duplicate, MRP-1 activator project, pilot screen (AID 807;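 active = viability increase at or above a cutoff of the median across tested compounds plus 3 SD, cut at about 8.5% in these data, passing the limit was not always enough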;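 note: compound pretreatment 18-22 h then 72 h combined with doxorubicin; 0% = doxorubicin alone and 100% = vehicle without doxorubicin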). Particulars: H69AR viability with doxorubicin, CellTiter-Glo luminescence; at 10 µM; stronger effect = higher value.
Experiment [12] can be described thus: viability of HCT116 without oncogenic beta-catenin – human colon tumor cells, pilot screen (AID 823;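 active = cell viability at or below a set limit in both duplicate runs, the limit being the all-compound median minus 4 SD, cut at about 23% in these data, passing the limit was not always enough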;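 note: 0% = wells killed by 20 µM Hyamine and 100% = untreated DMSO cell wells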). To be noted: HCT116 beta-catenin knockout viability, CellTiter-Glo, 60 h; at 10 µM; stronger effect = lower value.
The nature of experiment [13]: viability of PTEN-null HCT116 cells – cell-based, HCT116 clonal line, CellTiter-Glo, pilot screen (AID 824).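 Note: 0% = 20 µM Hyamine control and 100% = vehicle cell control.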 To be noted: HCT116 PTEN-deleted viability, 60 h, at 10 µM, stronger effect = lower value.
Experiment [14] is described as follows: RAM pathway blockade in budding yeast – dse1pr::URA3 reporter, 5-FOA selection, pilot screen (AID 869;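 active = inhibition over a set limit, the all-compound mean plus 3 SD, in both replicate runs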;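 note: 0% = DMSO wells with no growth and 100% = 10 µM 1-NA-PP1 with full growth; RAM network block rescues cells from 5-FOA so hits raise OD615 growth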). Particulars: S. cerevisiae dse1pr::URA3 5-FOA growth, OD615, 2 d; at 10 µM; stronger effect = higher value; strain carries analog-sensitive mutant Cbk1 kinase.
The nature of experiment [15]: RAM signaling pathway blockade in yeast – S. cerevisiae, Pdr1DBD-CYC8 efflux-inhibited sensitized strain, primary screen (AID 1298;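 active = RAM network inhibition above 8.4% in each of two replicates, 3 SD over the compound average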;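 note: 0% = DMSO untreated cells without growth and 100% = 10 µM 1-NA-PP1 full growth; higher means more yeast growth rescued from 5-FOA killing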). Particulars: S. cerevisiae cbk1-as DSE1-URA3 strain, 5-FOA growth OD615, 2 d; at 50 µM; stronger effect = higher value.
[16] abbreviates: H69AR cells + 2 uM doxorubicin, measured here: viability with 2 uM doxorubicin, stronger effect = lower value.
The mark [17] stands for this setting: H69AR cells, compound alone cytotoxicity.

Sequence of Receptor tyrosine-protein kinase erbB-2 (Homo sapiens) (P04626 whole entry, looked up): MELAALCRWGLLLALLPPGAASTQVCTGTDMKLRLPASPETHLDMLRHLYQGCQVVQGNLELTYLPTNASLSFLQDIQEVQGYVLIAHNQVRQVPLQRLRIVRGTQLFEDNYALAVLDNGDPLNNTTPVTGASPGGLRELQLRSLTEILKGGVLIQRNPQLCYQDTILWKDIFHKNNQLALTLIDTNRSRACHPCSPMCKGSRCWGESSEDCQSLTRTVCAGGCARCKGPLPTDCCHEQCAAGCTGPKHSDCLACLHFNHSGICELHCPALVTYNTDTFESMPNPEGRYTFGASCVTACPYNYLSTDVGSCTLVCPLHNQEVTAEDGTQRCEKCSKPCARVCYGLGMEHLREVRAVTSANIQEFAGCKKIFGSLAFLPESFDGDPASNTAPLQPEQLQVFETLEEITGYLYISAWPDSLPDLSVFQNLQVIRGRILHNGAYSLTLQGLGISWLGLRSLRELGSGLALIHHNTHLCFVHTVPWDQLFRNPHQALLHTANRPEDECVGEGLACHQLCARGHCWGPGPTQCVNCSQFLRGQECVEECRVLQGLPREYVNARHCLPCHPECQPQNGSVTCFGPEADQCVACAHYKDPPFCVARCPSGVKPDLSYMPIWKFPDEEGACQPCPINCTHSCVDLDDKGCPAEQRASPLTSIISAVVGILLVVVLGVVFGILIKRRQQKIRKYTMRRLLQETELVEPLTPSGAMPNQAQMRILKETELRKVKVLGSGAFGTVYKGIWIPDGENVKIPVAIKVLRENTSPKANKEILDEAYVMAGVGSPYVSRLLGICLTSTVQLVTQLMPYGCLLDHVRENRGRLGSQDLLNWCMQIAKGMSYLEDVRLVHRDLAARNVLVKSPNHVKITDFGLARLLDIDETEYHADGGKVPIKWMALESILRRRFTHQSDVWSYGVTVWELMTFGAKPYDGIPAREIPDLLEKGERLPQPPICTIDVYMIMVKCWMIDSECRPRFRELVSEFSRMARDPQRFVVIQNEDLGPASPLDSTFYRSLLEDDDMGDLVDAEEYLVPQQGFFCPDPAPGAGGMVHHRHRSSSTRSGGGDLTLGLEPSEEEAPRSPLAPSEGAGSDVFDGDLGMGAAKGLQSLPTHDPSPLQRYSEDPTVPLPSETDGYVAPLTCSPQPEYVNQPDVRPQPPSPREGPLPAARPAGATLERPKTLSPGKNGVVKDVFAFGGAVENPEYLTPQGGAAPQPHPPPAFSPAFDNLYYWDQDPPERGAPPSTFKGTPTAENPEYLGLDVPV

With `O=C(O)COc1ccc(S(=O)(=O)NCCc2ccccc2)cc1`, the viability in experiment [1] was 105%; in [3], 105% (inactive); in experiment [4], 115% (inactive); in [5], 106% (inactive); in [6] (setting [16]), 78.8%; in experiment [6] (setting [17]) it was 106%. The viability is 108% (inactive) in experiment [12] and 96.2% (inactive) in experiment [13]. In experiment [2], the Her2 level is 103% (inactive). In experiment [6] (H69AR cells + 2 uM doxorubicin), the differential viability (reversal) is 27.5% (inactive). For the same molecule, the inhibition in experiment [7] is -6.4% (inactive); in experiment [8] it was 2.62% (inactive); in experiment [14], 1.84% (inactive). Moreover, the growth inhibition was -6.59% (inactive) in experiment [9] and 10.2% (inactive) in [10]. For the same molecule, the viability increase in experiment [11] was -0.3% (inactive). Moreover, the RAM network inhibition in [15] is -2.61% (inactive).
In the case of `Nc1[nH]nc2nc(N3CCCC3)nc(-c3ccccc3)c12`, the viability is 113% in experiment [1]; 113% (inactive) in experiment [3]; 92% (inactive) in experiment [4]; 95.6% (inactive) in experiment [5]; 88.6% in [6] (setting [16]); 95.6% in experiment [6] (setting [17]). For the same molecule, the results for the viability in experiment [12] and in experiment [13] were 99% (inactive) and 90.9% (inactive), respectively. The Her2 level in experiment [2] was 97.5% (inactive). Further, in experiment [6] (H69AR cells + 2 uM doxorubicin), the differential viability (reversal) was 7% (inactive). In addition, the results for the inhibition in experiment [7], in [8] and in [14] were -6.27% (inactive), 2.1% (inactive) and 0.285% (inactive), respectively. The growth inhibition in experiment [9] is -6.15% (inactive); in experiment [10], -9.01% (inactive). In [11], the viability increase was -4.09% (inactive). The RAM network inhibition in experiment [15] was -0.16% (inactive).
Turning to `COCCCN1C(=O)C(=O)/C(=C(/O)c2ccc(OCC(C)C)cc2C)C1c1cccnc1` (stereo not drawn), the viability in experiment [1] was 109%; in [3] it was 109% (inactive); in experiment [4], 104% (inactive); in experiment [5] it was 98.1% (inactive); in experiment [6] (setting [16]), 96.6%; in [6] (setting [17]) it was 98.1%. The results for the viability in experiment [12] and in experiment [13] were 106% (inactive) and 95.6% (inactive), respectively. For the same molecule, the Her2 level in experiment [2] is 110% (inactive). In addition, in experiment [6] (H69AR cells + 2 uM doxorubicin), the differential viability (reversal) is 1.47% (inactive). In addition, the inhibition is -2.21% (inactive) in [7], -2.67% (inactive) in experiment [8] and 0.48% (inactive) in experiment [14]. Moreover, the growth inhibition in experiment [9] is -1.21% (inactive); in [10], 15.7% (inactive). In experiment [11], the viability increase is 0.13% (inactive). Moreover, in experiment [15], the RAM network inhibition was 2.11% (inactive).
As for `CCOC(=O)c1[nH]c(C)c(C(=O)Nc2ccc(Cl)cc2)c1C`, the viability is 88.5% in experiment [1]; 88.5% (inactive) in experiment [3]; 73.3% (inactive) in experiment [4]; 85.9% (inactive) in experiment [5]; 93% in experiment [6] (setting [16]); 85.9% in experiment [6] (setting [17]). Besides, the viability in experiment [12] is 96.7% (inactive); in [13] it was 95.2% (inactive). The Her2 level in experiment [2] is 109% (inactive). For the same molecule, the differential viability (reversal) in experiment [6] (H69AR cells + 2 uM doxorubicin) is -7.14% (inactive). Further, the inhibition in experiment [7] is 1.92% (inactive); in experiment [8] it was 0.17% (inactive); in [14], 1.79% (inactive). Moreover, the growth inhibition in [9] was -1.96% (inactive); in experiment [10] it was 2.55% (inactive). The viability increase in experiment [11] was 2.64% (inactive). Also, in experiment [15], the RAM network inhibition was 3.1% (inactive).
As to `CCCCN(CCCC)CCn1cnc2c([nH]c3ccc(OC)cc32)c1=O`, the viability was 76% in [1]; 76% (inactive) in [3]; 121% (inactive) in [4]; 80.2% (inactive) in experiment [5]; 92.9% in experiment [6] (setting [16]); 80.2% in experiment [6] (setting [17]). Moreover, the viability was 82.8% (inactive) in experiment [12] and 86.2% (inactive) in experiment [13]. Moreover, the Her2 level in experiment [2] was 90.5% (inactive). In experiment [6] (H69AR cells + 2 uM doxorubicin), the differential viability (reversal) was -12.8% (inactive). For the same molecule, the inhibition was -1.67% (inactive) in experiment [7], 2.17% (inactive) in experiment [8] and 0.545% (inactive) in experiment [14]. Besides, the growth inhibition in [9] was -6.29% (inactive); in experiment [10], 3.9% (inactive). The viability increase in [11] was -3.78% (inactive). In addition, the RAM network inhibition in experiment [15] is 2.03% (inactive).
As to `CCCc1nnc(NC(=O)NCCN2C(=O)C3C4C=CC(C4)C3C2=O)s1` (stereo not drawn), the viability was 110% in [1]; 110% (inactive) in experiment [3]; 96.6% (inactive) in experiment [4]; 97.8% (inactive) in experiment [5]; 92.2% in experiment [6] (setting [16]); 97.8% in [6] (setting [17]). For the same molecule, the viability in experiment [12] and in experiment [13] was 101% (inactive) throughout. Also, the Her2 level in experiment [2] is 121% (inactive). Moreover, the differential viability (reversal) in experiment [6] (H69AR cells + 2 uM doxorubicin) is 5.61% (inactive). Besides, the inhibition is 1.87% (inactive) in experiment [7], -13% (inactive) in [8] and -0.135% (inactive) in experiment [14]. Also, the growth inhibition in experiment [9] was -2.99% (inactive); in experiment [10], 6.19% (inactive). The viability increase in [11] is -0.68% (inactive). The RAM network inhibition in [15] was 3.27% (inactive).
For the molecule `CCOCCCNC(=O)Cn1cc2c(n1)CCCCC2`, the viability in [1] is 114%; in experiment [3] it was 114% (inactive); in [4], 109% (inactive); in experiment [5], 103% (inactive); in experiment [6] (setting [16]), 96.8%; in experiment [6] (setting [17]), 103%. The results for the viability in experiment [12] and in experiment [13] were 100% (inactive) and 99.9% (inactive), respectively. In [2], the Her2 level was 104% (inactive). For the same molecule, the differential viability (reversal) in experiment [6] (H69AR cells + 2 uM doxorubicin) was 6.04% (inactive). Also, the inhibition in experiment [7] is 1.03% (inactive); in experiment [8] it was 2.67% (inactive); in experiment [14] it was 2.07% (inactive). Also, the results for the growth inhibition in experiment [9] and in experiment [10] were -3.18% (inactive) and -3.17% (inactive), respectively. The viability increase in experiment [11] was -0.62% (inactive). For the same molecule, the RAM network inhibition in [15] is 3.72% (inactive).
With `N#Cc1cnc2sc3ccccc3n2c1=N`, the viability in experiment [1] is 99%; in experiment [3], 99% (inactive); in [4], 69% (inactive); in experiment [5] it was 87.7% (inactive); in experiment [6] (setting [16]), 90.5%; in experiment [6] (setting [17]), 87.7%. The viability in [12] was 94.4% (inactive); in [13], 95.9% (inactive). The Her2 level in experiment [2] is 114% (inactive). In experiment [6] (H69AR cells + 2 uM doxorubicin), the differential viability (reversal) is -2.73% (inactive). The inhibition in [7] is -3.07% (inactive); in experiment [8], 3.06% (inactive); in experiment [14], -0.405% (inactive). Further, the growth inhibition was 0.55% (inactive) in experiment [9] and 12.3% (inactive) in [10]. Moreover, the viability increase in experiment [11] was -1.27% (inactive). Further, in experiment [15], the RAM network inhibition was 5.97% (inactive).
As for `N#C/C(C(=O)N1CCOCC1)=C1/SC=C(c2ccccc2)N1c1ccccc1`, the viability was 102% in [1]; 102% (inactive) in experiment [3]; 107% (inactive) in experiment [4]; 96.1% (inactive) in experiment [5]; 91.3% in [6] (setting [16]); 96.1% in [6] (setting [17]). In addition, the viability was 96.6% (inactive) in [12] and 95% (inactive) in [13]. Further, the Her2 level in [2] is 92% (inactive). For the same molecule, the differential viability (reversal) in experiment [6] (H69AR cells + 2 uM doxorubicin) is 4.83% (inactive). The inhibition in experiment [7] is -7.57% (inactive); in experiment [8], 1.67% (inactive); in experiment [14] it was 2.57% (inactive). The growth inhibition in experiment [9] was -1.56% (inactive); in [10], -17.9% (inactive). For the same molecule, in experiment [11], the viability increase is -1.27% (inactive). For the same molecule, the RAM network inhibition in experiment [15] is 1.55% (inactive).
